Measurements: PubChem BioAssay AID1159580 (chemical genetic matrix, 2015)
Out of some 5,500 compounds screened, about 2,000 (36%) were called active. About 18% were inconclusive and are not listed. This is one part of the list. Values without a mark were called inactive. Cut-off read from the data, not from the text of the source: active = normalized growth mostly below about 0.91 (no sharp cut-off); inconclusive = no clear call, values can overlap the other calls; inactive = mostly above about 0.92.

Test: chemical genetic growth profiling, strain panel (AID 1159580);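 note: tested at 20 µM; growth read once vehicle control cultures reached saturation at 30 °C; 1 = growth at the plate median or of vehicle wells; lower values mean less growth of the strain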
Conditions: S. cerevisiae deletion strains, growth OD

Structure (SMILES): Cc1c(O)c(O)cc2c1CC=C1[C@@]2(C)CC[C@@]2(C)C3C[C@](C)(C(=O)O)CC[C@]3(C)CC[C@]12C (some centres not stated)
- normalized growth (locus YJR043C, strain POL32, active compounds read low): 0.914
- normalized growth (locus YJR066W, strain TOR1, active compounds read low): 0.901
- normalized growth (locus YKL009W, strain mrt4, active compounds read low): 0.986
- normalized growth (locus YKL068W, active compounds read low): 0.941 (active)
- normalized growth (locus YKL085W, strain MDH1 (second series), active compounds read low): 0.919 (active)
- normalized growth (locus YKL085W, strain MDH1, active compounds read low): 0.919 (active)
- normalized growth (locus YKL160W, strain elf1, active compounds read low): 0.386 (active)
- normalized growth (locus YKR001C, strain vps1, active compounds read low): 0.728 (active)
- normalized growth (locus YKR026C, strain gcn3, active compounds read low): 0.804 (active)
- normalized growth (locus YKR091W, strain srl3, active compounds read low): 0.8 (active)
- normalized growth (locus YLL001W, strain dnm1, active compounds read low): 0.617 (active)
- normalized growth (locus YLL026W, active compounds read low): 0.496 (active)
- normalized growth (locus YLL041C, strain sdh2, active compounds read low): 0.645 (active)
- normalized growth (locus YLR027C, strain aat2, active compounds read low): 0.433 (active)
- normalized growth (locus YLR039C, strain RIC1, active compounds read low): 0.616 (active)
- normalized growth (locus YLR058C, strain SHM2, active compounds read low): 0.894
- normalized growth (locus YLR102C, strain apc9, active compounds read low): 0.984
- normalized growth (locus YLR113W, strain HOG1, active compounds read low): 0.651 (active)
- normalized growth (locus YLR221C, strain rsa3, active compounds read low): 0.4 (active)
- normalized growth (locus YLR258W, strain gsy2, active compounds read low): 0.398 (active)
- normalized growth (locus YLR262C, strain YPT6 (second series), active compounds read low): 0.186 (active)
- normalized growth (locus YLR262C, strain YPT6, active compounds read low): 0.609
- normalized growth (locus YLR268W, strain sec22, active compounds read low): 0.891
- normalized growth (locus YLR320W, strain mms22, active compounds read low): 0.221 (active)
- normalized growth (locus YLR330W, strain CHS5, active compounds read low): 0.877 (active)
- normalized growth (locus YLR342W, strain FKS1 (second series), active compounds read low): 0.868
- normalized growth (locus YLR342W, strain FKS1, active compounds read low): 0.561 (active)
- normalized growth (locus YLR357W, strain rsc2, active compounds read low): 0.657 (active)
- normalized growth (locus YLR370C, strain arc18, active compounds read low): 0.63 (active)
- normalized growth (locus YLR371W, strain rom2, active compounds read low): 0.912
- normalized growth (locus YLR384C, strain iki3, active compounds read low): 0.885 (active)
- normalized growth (locus YLR418C, strain cdc73, active compounds read low): 0.645 (active)
- normalized growth (locus YML016C, strain PPZ1, active compounds read low): 0.927
- normalized growth (locus YML032C, strain rad52, active compounds read low): 0.96
- normalized growth (locus YML120C, strain ndi1, active compounds read low): 0.568 (active)
- normalized growth (locus YML124C, strain tub3, active compounds read low): 0.971
- normalized growth (locus YMR058W, strain fet3, active compounds read low): 0.0953 (active)
- normalized growth (locus YMR078C, strain ctf18, active compounds read low): 0.984
- normalized growth (locus YMR125W, strain sto1, active compounds read low): 0.483 (active)
- normalized growth (locus YMR129W, active compounds read low): 0.764 (active)
- normalized growth (locus YMR205C, strain PFK2, active compounds read low): 0.364 (active)
- normalized growth (locus YMR223W, strain ubp8, active compounds read low): 0.906
- normalized growth (locus YMR231W, strain pep5, active compounds read low): 0.361 (active)
- normalized growth (locus YMR307W, strain GAS1, active compounds read low): 0.782
- normalized growth (locus YNL067W, strain RPL9B, active compounds read low): 0.918
- normalized growth (locus YNL071W, strain lat1, active compounds read low): 0.0934 (active)
- normalized growth (locus YNL183C, strain NPR1, active compounds read low): 0.837
- normalized growth (locus YNL209W, strain ssb2, active compounds read low): 0.376 (active)
- normalized growth (locus YNL233W, strain BNI4, active compounds read low): 0.873
- normalized growth (locus YNL248C, strain rpa49, active compounds read low): 0.741 (active)
- normalized growth (locus YNL250W, strain rad50, active compounds read low): 0.972
- normalized growth (locus YNL271C, strain bni1, active compounds read low): 0.991
- normalized growth (locus YNL298W, strain CLA4, active compounds read low): 1.01
- normalized growth (locus YNL307C, strain MCK1, active compounds read low): 0.822 (active)
- normalized growth (locus YNL322C, strain KRE1 (second series), active compounds read low): 0.935
- normalized growth (locus YNL322C, strain KRE1, active compounds read low): 0.937
- normalized growth (locus YNR049C, strain mso1, active compounds read low): 0.72 (active)
- normalized growth (locus YNR052C, strain pop2, active compounds read low): 0.977
- normalized growth (locus YOL012C, strain htz1): 0.648
- normalized growth (locus YOL147C, strain pex11, active compounds read low): 0.976
- normalized growth (locus YOR001W, strain rrp6, active compounds read low): 0.683 (active)
- normalized growth (locus YOR061W, strain CKA2, active compounds read low): 0.934
- normalized growth (locus YOR069W, strain VPS5, active compounds read low): 0.945
- normalized growth (locus YOR070C, strain gyp1, active compounds read low): 0.393 (active)
- normalized growth (locus YOR080W, strain dia2, active compounds read low): 0.697 (active)
- normalized growth (locus YOR083W, strain WHI5, active compounds read low): 0.656 (active)
- normalized growth (locus YOR106W, strain vam3, active compounds read low): 0.331 (active)
- normalized growth (locus YOR136W, strain idh2, active compounds read low): 1
- normalized growth (locus YOR144C, strain elg1, active compounds read low): 0.977
- normalized growth (locus YOR184W, strain ser1, active compounds read low): 0.812 (active)
- normalized growth (locus YOR231W, strain MKK1, active compounds read low): 0.917
- normalized growth (locus YOR265W, strain rbl2, active compounds read low): 0.479 (active)
- normalized growth (locus YOR270C, strain vph1, active compounds read low): 0.273 (active)
- normalized growth (locus YOR290C, strain snf2, active compounds read low): 0.434 (active)
- normalized growth (locus YOR316C, strain cot1, active compounds read low): 0.981
- normalized growth (locus YPL051W, strain arl3, active compounds read low): 0.248 (active)
- normalized growth (locus YPL055C, strain LGE1, active compounds read low): 0.755 (active)
- normalized growth (locus YPL078C, strain atp4, active compounds read low): 0.62 (active)
- normalized growth (locus YPL106C, strain sse1, active compounds read low): 0.507 (active)
- normalized growth (locus YPL240C, strain hsp82, active compounds read low): 0.417 (active)
- normalized growth (locus YPL241C, strain CIN2, active compounds read low): 0.96
- normalized growth (locus YPL256C, strain CLN2, active compounds read low): 0.856
- normalized growth (locus YPR119W, strain clb2, active compounds read low): 0.979
- normalized growth (locus YPR141C, strain kar3, active compounds read low): 0.956
- normalized growth (locus YPR163C, strain tif3, active compounds read low): 0.924
- normalized growth (locus YPR167C, strain met16, active compounds read low): 0.948
- normalized growth (strain wtn01, active compounds read low): 0.93
